According to PubChem BioAssay:

Assay: Primary imaging screen for DUSP6 inhibitors that restore phospho-Erk in transfected HeLa cells, chemical complementation (AID 609)
Conditions: HeLa MKP-3 transfected, phospho-Erk imaging KS statistic; measured here: cell density z-score; at 10 µM; cells stimulated with TPA for 15 min
In the case of `Cc1cc(C)n(S(=O)(=O)/C=C/c2ccccc2)n1`, the z-score is reported as 8.45e-06. `N#Cc1nc(-c2ccc(F)cc2)oc1N1CCCC1` gave a z-score of 1.01. Compound `CCOC(=O)c1[nH]c2ccc(C)cc2c1N=CN(CC)CC` has a z-score of -1.2. With `Cn1c(NCCCO)nc2c1c(=O)n(Cc1ccccc1F)c(=O)n2C` the z-score was -0.594. `C=CCOc1ccc(/C(O)=C2/C(=O)C(=O)N(CCCN3CCOCC3)C2c2ccc(OC)cc2)cc1` (stereo not given) gave a z-score of 0.861. With `CCOc1ccc2c(c1)n([O-])c1c([n+]2=O)CCCC1` the z-score was -0.67. `CCCC(=O)N1CCc2[nH]c3ccccc3c2C1` showed a z-score of 0.76. For `CCN(CC)c1nc(N2CCOCC2)c(C#N)c2c1CN(C)CC2`, the z-score was 1.03. `CN1C(=O)C2(c3ccccc31)C1CCCC=C1C(C#N)=C(N)C2(C#N)C#N` (stereo not given) gave a z-score of -0.865. For `Cc1sc(-n2c(C)ccc2C)c(C#N)c1C`, the z-score was -1.09. Compound `CCN(CC)CCN1C(=O)C(O)=C(C(C)=O)C1c1ccc(OC)c(OC)c1` (stereo not given) has a z-score of 0.172. For `CCOC(=O)C(C(=O)OCC)N(C#N)c1nc(SC)nc(N(C)C)n1`, the z-score was -3.26. In the case of `CCSc1nnc(NC(=O)C(C)(C(F)(F)F)C(F)(F)F)s1`, the z-score is reported as -1.16. In the case of `CC(C)=CCC(C)(C)CNC(=O)NC1CCCCC1`, the z-score is reported as -0.346. Work on `CCCOC(=O)CSC1=C(C#N)C(c2ccc3c(c2)OCO3)CC(=O)N1` (stereo not given) yielded a z-score of 0.796. In the case of `COc1ccc(N2CC(=O)N(c3ccc(OC)c(OC)c3)CC2=O)cc1OC`, the z-score is reported as -0.173. In the case of `CCCCCCOc1ccc(C(=O)n2cnc(N)n2)cc1`, the z-score is reported as 0.344. Compound `CCSc1nc2sc3c(c2c2nnc(SCC(=O)NCc4ccco4)n12)CCCC3` has a z-score of -0.011. `C=CCc1cccc(CNc2nc3ccccc3n2C(C)C)c1O` gave a z-score of -1.18. In the case of `O=C(Nc1ccc(N2CCN(C(=O)c3ccccc3)CC2)c(Cl)c1)c1ccc(Br)o1`, the z-score is reported as -0.73. With `COc1ccc(NC(=O)c2c(C)cc(=O)oc2C)c(OC)c1` the z-score was 0.599. Work on `Cc1c(C)[n+](=O)c2c(n1[O-])CCC2` yielded a z-score of -0.661. For `COC(=O)CCc1c(C)[nH]c(=S)[nH]c1=O`, the z-score was -0.296. With `CCOC(=O)C1=C(N)n2c(s/c(=C\c3cccnc3)c2=O)=C(C(=O)OC)C1c1cccnc1` (stereo not given) the z-score was -0.584. With `COc1ccc(CNc2oc(COc3ccc(Cl)cc3)nc2C#N)cc1` the z-score was 0.0253. Work on `CC1(C)Cc2[nH]c(=O)c(C#N)cc2CS1` yielded a z-score of 0.698. Work on `COc1ccccc1C1CC(c2ccc(Cl)cc2)Nc2nc(N)nn21` (stereo not given) yielded a z-score of -0.136. Work on `CCOC(=O)C(C)Oc1ccc2c(C)cc(=O)oc2c1C(C)=O` (stereo not given) yielded a z-score of -0.905. `CCC1(C)Cc2c(sc(NC(=O)CCC(=O)O)c2C#N)CO1` (stereo not given) showed a z-score of 1.02. Compound `Cc1cc(C)n(CC(=O)c2ccccc2)c(=O)c1C#N` has a z-score of -1.09. For `COc1cccc(Cn2c(NCc3ccccn3)nc3c2c(=O)n(C)c(=O)n3C)c1`, the z-score was 0.955. Compound `O=C(NCCCN1CCOCC1)C1(c2ccccc2)CCOCC1` has a z-score of -0.279. In the case of `O=C(NCc1ccco1)c1ccc(=O)[nH]n1`, the z-score is reported as 0.426. For `CC(NC(=O)CSc1nc2c(cc1C#N)CN(C)CC2)c1ccccc1` (stereo not given), the z-score was 0.748. `COc1cccc(C(=O)OC2CCCN(C)C2)c1` (stereo not given) gave a z-score of 0.452. Work on `Cn1c(=O)[nH]c(=O)c2c1nc(N1CCN(c3cccc(Cl)c3)CC1)n2CCCc1ccccc1` yielded a z-score of 0.751. For `CCOC(=O)c1[nH]c2ccc(OC)cc2c1NC(=O)CCN1CCCC(C)C1` (stereo not given), the z-score was -0.422. With `O=C(NCc1ccccc1)C1C(=O)N(Cc2ccccc2)C(=O)C1C1(O)CCCC1` (stereo not given) the z-score was -0.94. `COC(=O)c1ccccc1NC(=O)C1COc2ccccc2O1` (stereo not given) gave a z-score of 1.14. Compound `CCOC(=O)c1[nH]c2ccccc2c1N=CN(CC)CC` has a z-score of -0.555.

Same assay, conditions: HeLa MKP-3 transfected, phospho-Erk imaging KS statistic; measured here: nuclear c-Myc green intensity z-score; at 10 µM; cells stimulated with TPA for 15 min
With `Cc1cc(C)n(S(=O)(=O)/C=C/c2ccccc2)n1` the z-score was -0.53. In the case of `N#Cc1nc(-c2ccc(F)cc2)oc1N1CCCC1`, the z-score is reported as 1.06. `CCOC(=O)c1[nH]c2ccc(C)cc2c1N=CN(CC)CC` gave a z-score of 1.5. With `Cn1c(NCCCO)nc2c1c(=O)n(Cc1ccccc1F)c(=O)n2C` the z-score was -1.48. Work on `C=CCOc1ccc(/C(O)=C2/C(=O)C(=O)N(CCCN3CCOCC3)C2c2ccc(OC)cc2)cc1` (stereo not given) yielded a z-score of -1.19. In the case of `CCOc1ccc2c(c1)n([O-])c1c([n+]2=O)CCCC1`, the z-score is reported as 0.548. Work on `CCCC(=O)N1CCc2[nH]c3ccccc3c2C1` yielded a z-score of 0.615. Compound `CCN(CC)c1nc(N2CCOCC2)c(C#N)c2c1CN(C)CC2` has a z-score of -1.51. `CN1C(=O)C2(c3ccccc31)C1CCCC=C1C(C#N)=C(N)C2(C#N)C#N` (stereo not given) gave a z-score of 0.905. Work on `Cc1sc(-n2c(C)ccc2C)c(C#N)c1C` yielded a z-score of -0.0847. With `CCN(CC)CCN1C(=O)C(O)=C(C(C)=O)C1c1ccc(OC)c(OC)c1` (stereo not given) the z-score was -0.258. With `CCOC(=O)C(C(=O)OCC)N(C#N)c1nc(SC)nc(N(C)C)n1` the z-score was 2.37. Work on `CCSc1nnc(NC(=O)C(C)(C(F)(F)F)C(F)(F)F)s1` yielded a z-score of 0.962. For `CC(C)=CCC(C)(C)CNC(=O)NC1CCCCC1`, the z-score was -0.203. Compound `CCCOC(=O)CSC1=C(C#N)C(c2ccc3c(c2)OCO3)CC(=O)N1` (stereo not given) has a z-score of -0.679. `COc1ccc(N2CC(=O)N(c3ccc(OC)c(OC)c3)CC2=O)cc1OC` showed a z-score of -2.28. For `CCCCCCOc1ccc(C(=O)n2cnc(N)n2)cc1`, the z-score was 0.534. Work on `CCSc1nc2sc3c(c2c2nnc(SCC(=O)NCc4ccco4)n12)CCCC3` yielded a z-score of -1.17. With `C=CCc1cccc(CNc2nc3ccccc3n2C(C)C)c1O` the z-score was 1.98. `O=C(Nc1ccc(N2CCN(C(=O)c3ccccc3)CC2)c(Cl)c1)c1ccc(Br)o1` showed a z-score of 0.543. In the case of `COc1ccc(NC(=O)c2c(C)cc(=O)oc2C)c(OC)c1`, the z-score is reported as -0.258. For `Cc1c(C)[n+](=O)c2c(n1[O-])CCC2`, the z-score was -0.154. `COC(=O)CCc1c(C)[nH]c(=S)[nH]c1=O` gave a z-score of -0.397. Work on `CCOC(=O)C1=C(N)n2c(s/c(=C\c3cccnc3)c2=O)=C(C(=O)OC)C1c1cccnc1` (stereo not given) yielded a z-score of 1.82. `COc1ccc(CNc2oc(COc3ccc(Cl)cc3)nc2C#N)cc1` showed a z-score of 0.364. For `CC1(C)Cc2[nH]c(=O)c(C#N)cc2CS1`, the z-score was -0.413. With `COc1ccccc1C1CC(c2ccc(Cl)cc2)Nc2nc(N)nn21` (stereo not given) the z-score was -0.282. Work on `CCOC(=O)C(C)Oc1ccc2c(C)cc(=O)oc2c1C(C)=O` (stereo not given) yielded a z-score of 0.873. `CCC1(C)Cc2c(sc(NC(=O)CCC(=O)O)c2C#N)CO1` (stereo not given) gave a z-score of 0.907. `Cc1cc(C)n(CC(=O)c2ccccc2)c(=O)c1C#N` showed a z-score of 0.551. `COc1cccc(Cn2c(NCc3ccccn3)nc3c2c(=O)n(C)c(=O)n3C)c1` showed a z-score of -1.34. `O=C(NCCCN1CCOCC1)C1(c2ccccc2)CCOCC1` showed a z-score of 1.09. For `O=C(NCc1ccco1)c1ccc(=O)[nH]n1`, the z-score was -0.894. `CC(NC(=O)CSc1nc2c(cc1C#N)CN(C)CC2)c1ccccc1` (stereo not given) showed a z-score of -0.601. With `COc1cccc(C(=O)OC2CCCN(C)C2)c1` (stereo not given) the z-score was 1.21. In the case of `Cn1c(=O)[nH]c(=O)c2c1nc(N1CCN(c3cccc(Cl)c3)CC1)n2CCCc1ccccc1`, the z-score is reported as -1.24. `CCOC(=O)c1[nH]c2ccc(OC)cc2c1NC(=O)CCN1CCCC(C)C1` (stereo not given) gave a z-score of -0.411. Compound `O=C(NCc1ccccc1)C1C(=O)N(Cc2ccccc2)C(=O)C1C1(O)CCCC1` (stereo not given) has a z-score of 0.675. For `COC(=O)c1ccccc1NC(=O)C1COc2ccccc2O1` (stereo not given), the z-score was -0.164. Compound `CCOC(=O)c1[nH]c2ccccc2c1N=CN(CC)CC` has a z-score of 0.832.
